Measurements reported in PubChem BioAssay (NCI).
This is part of a sample that, as a whole, favours compounds with a hit. Of some 79,000 tested, about 15% had one in any assay. Active and inactive are the calls of the source. Cut-off read from the data, not from the text of the source: active = growth inhibition above about 70%; inactive = the rest.

Tests used:
[1] = NCI Yeast Anticancer Drug Screen. Data for the rad52 strain (AID 147);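 note: 0% = growth of vehicle-treated control cultures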; conditions: S. cerevisiae rad52 mutant growth inhibition, hits give high values
In short: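 Compounds are applied to a genetically defined yeast strain lacking normal DNA damage repair, and inhibition of growth is expressed relative to cultures given vehicle only.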

[2] = NCI Yeast Anticancer Drug Screen. Data for the wt1 strain (AID 149);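 note: 0% = growth of vehicle-treated wt1 cultures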; conditions: S. cerevisiae wt1 strain (SPY 50644) growth inhibition, hits give high values
In short: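 Using yeast strain wt1, compound-induced growth inhibition was determined against vehicle-treated cultures.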

[3] = NCI Yeast Anticancer Drug Screen. Data for the rad50EPP+ strain (AID 151);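 note: 0% = growth of vehicle-treated control cultures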; conditions: S. cerevisiae rad50 mutant strain, hits give high values
In short: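 Compounds were applied to the rad50EPP+ yeast strain, which bears a defined DNA repair alteration, and growth inhibition was determined relative to vehicle-treated cultures.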

[4] = NCI Yeast Anticancer Drug Screen. Data for the mgt1 strain (AID 153); conditions: S. cerevisiae mgt1 mutant growth inhibition, hits give high values
In short: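 Strain: mgt1 yeast, one of a set carrying defined DNA damage repair or cell cycle control alterations. Compound-treated growth compared with vehicle.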

[5] = NCI Yeast Anticancer Drug Screen. Data for the rad50 strain (AID 155);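 note: 0% = growth of vehicle-only cultures of the same strain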; conditions: S. cerevisiae rad50 strain growth inhibition, hits give high values
In short: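 Relative growth inhibition (compound vs vehicle) was measured in yeast with a defined repair-gene alteration.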

[6] = NCI Yeast Anticancer Drug Screen. Data for the mec2-1 strain (AID 157); conditions: S. cerevisiae mec2-1 strain, hits give high values
In short: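 Strain: mec2-1 (DNA repair/cell cycle alteration). Compound exposure, then growth measured; inhibition expressed relative to vehicle.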

[7] = NCI Yeast Anticancer Drug Screen. Data for the rad14 strain (AID 159);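 note: 0% = growth of vehicle-treated control cultures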; conditions: S. cerevisiae rad14 strain growth inhibition, hits give high values
In short: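 Screen for anticancer potential: a yeast strain altered in DNA damage repair is grown with compound, and reduced growth is quantified against vehicle controls.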

[8] = NCI Yeast Anticancer Drug Screen. Data for the sgs1 mgt1 strain (AID 161);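 note: 0% = growth of cultures given vehicle only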; conditions: S. cerevisiae sgs1 mgt1 strain, hits give high values
In short: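 Read-out: growth inhibition vs vehicle controls. Cells: mutant yeast strain deficient in DNA damage repair.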

[9] = NCI Yeast Anticancer Drug Screen. Data for the CLN2oe strain (AID 163);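 note: 0% = growth of vehicle-only control cultures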; conditions: S. cerevisiae CLN2oe strain, hits give high values
In short: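 Growth of a genetically modified yeast strain is measured after compound exposure and compared with cultures given vehicle alone.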

[10] = NCI Yeast Anticancer Drug Screen. Data for the cln2 rad14 strain (AID 165);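 note: 0% = growth equal to vehicle treated cultures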; conditions: S. cerevisiae cln2 rad14 strain, hits give high values
In short: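 Compounds are applied to the cln2 rad14 yeast strain, and growth is then compared with that of vehicle-treated cultures to give inhibition.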

[11] = NCI Yeast Anticancer Drug Screen. Data for the bub3 strain (AID 167); conditions: S. cerevisiae bub3 mutant strain, hits give high values
In short: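 Screening used yeast with an engineered genetic alteration affecting cell cycle control. Compound-exposed cultures were compared with vehicle cultures, and reduced growth was taken as inhibition.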

[12] = NCI Yeast Anticancer Drug Screen. Data for the wt2 strain (AID 169);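 note: 0% = growth of vehicle-treated yeast cultures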; conditions: S. cerevisiae wt2 strain growth inhibition, hits give high values
In short: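 This strain belongs to a panel of yeast strains with defined genetic alterations in DNA damage repair or cell cycle control. Compounds are applied, and growth inhibition is measured against vehicle-treated cultures.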

[13] = NCI Yeast Anticancer Drug Screen. Data for the mlh1 strain (AID 171);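 note: 0% = growth of vehicle-treated control cultures of the same strain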; conditions: S. cerevisiae mlh1 strain growth inhibition, hits give high values
In short: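 Growth of the mutant yeast strain after compound exposure, expressed as inhibition relative to vehicle-only controls.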

[14] = NCI Yeast Anticancer Drug Screen. Data for the sgs1 strain (AID 173);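 note: 0% = growth of vehicle-only control cultures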; conditions: S. cerevisiae sgs1 mutant, hits give high values
In short: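 Growth of a yeast strain bearing a defined genetic alteration is measured after compound treatment. Inhibition is expressed relative to vehicle-only controls.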

[15] = NCI Yeast Anticancer Drug Screen. Data for the mlh1 rad18 strain (AID 175); conditions: S. cerevisiae mlh1 rad18 strain growth inhibition, hits give high values
In short: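 Read-out is yeast growth inhibition, calculated against vehicle-only controls. The compound was applied to a strain engineered with DNA damage repair alterations.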

[16] = NCI Yeast Anticancer Drug Screen. Data for the rad18 strain (AID 177); conditions: S. cerevisiae rad18 mutant growth inhibition, hits give high values
In short: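 Growth of the mutant yeast strain after compound exposure, normalised to vehicle-only cultures.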

[17] = at 5.0 µM (retest, dose inferred, filed as 0.5)
[18] = at 50.0 µM (retest, dose inferred, filed as 5.0)

Measured: growth inhibition

O=C1Nc2ccccc2/C1=C/COc1ccccc1
active: [1]; at 33.0 µM 90% | [1]; at 100.0 µM 98% | [2]; at 100.0 µM 97% | [3]; at 11.0 µM 92% | [3]; at 33.0 µM 97% | [3]; at 100.0 µM 98% | [4]; at 33.0 µM 93% | [4]; at 100.0 µM 99% | [5]; at 33.0 µM 71% | [5]; [18] 99% | [5]; at 50.0 µM 99.5% | [5]; at 100.0 µM 98% | [6]; at 33.0 µM 97% | [6]; [18] 99% | [6]; at 50.0 µM 99.5% | [6]; at 100.0 µM 99% | [7]; at 33.0 µM 97% | [7]; at 100.0 µM 99% | [8]; [18] 99% | [8]; at 50.0 µM 99.6% | [9]; at 100.0 µM 98% | [10]; [18] 99% | [10]; at 50.0 µM 98.2% | [11]; at 33.0 µM 96% | [11]; [18] 99% | [11]; at 50.0 µM 99.8% | [11]; at 100.0 µM 98% | [12]; at 33.0 µM 88% | [12]; at 100.0 µM 99% | [13]; at 33.0 µM 89% | [13]; at 100.0 µM 99% | [14]; at 33.0 µM 98% | [14]; at 100.0 µM 99% | [15]; [18] 99% | [15]; at 50.0 µM 99.5% | [16]; at 33.0 µM 81% | [16]; at 100.0 µM 98%
inactive: [1]; at 1.2 µM 1% | [1]; at 3.7 µM 8% | [1]; at 11.0 µM 27% | [2]; at 1.2 µM -1% | [2]; at 3.7 µM -1% | [2]; at 11.0 µM 9% | [2]; at 33.0 µM 62% | [3]; at 1.2 µM 21% | [3]; at 3.7 µM 58% | [4]; at 1.2 µM -1% | [4]; at 3.7 µM 1% | [4]; at 11.0 µM 19% | [5]; at 1.2 µM 2% | [5]; at 3.7 µM 4% | [5]; [17] 28% | [5]; at 11.0 µM 20% | [6]; at 1.2 µM -2% | [6]; at 3.7 µM 6% | [6]; [17] 13% | [6]; at 11.0 µM 23% | [7]; at 1.2 µM 0% | [7]; at 3.7 µM 5% | [7]; at 11.0 µM 20% | [8]; [17] 26% | [9]; at 1.2 µM 0% | [9]; at 3.7 µM 2% | [9]; at 11.0 µM 15% | [9]; at 33.0 µM 39% | [10]; [17] 7% | [11]; at 1.2 µM -3% | [11]; at 3.7 µM 0% | [11]; [17] 2% | [11]; at 11.0 µM 13% | [12]; at 1.2 µM -2% | [12]; at 3.7 µM 1% | [12]; at 11.0 µM 15% | [13]; at 1.2 µM -4% | [13]; at 3.7 µM -1% | [13]; at 11.0 µM 17% | [14]; at 1.2 µM 1% | [14]; at 3.7 µM 11% | [14]; at 11.0 µM 45% | [15]; [17] 20% | [16]; at 1.2 µM 0% | [16]; at 3.7 µM 4% | [16]; at 11.0 µM 16%

O=C1C2C=CC1C1C(=O)OC(=O)C21 (stereo unspecified)
inactive: [1]; at 1.2 µM -18% | [1]; at 3.7 µM -15% | [1]; at 11.0 µM -8% | [1]; at 33.0 µM -14% | [1]; at 100.0 µM -24% | [2]; at 1.2 µM -50% | [2]; at 3.7 µM -45% | [2]; at 11.0 µM -45% | [2]; at 33.0 µM -52% | [2]; at 100.0 µM -51% | [3]; at 1.2 µM -17% | [3]; at 3.7 µM -21% | [3]; at 11.0 µM -20% | [3]; at 33.0 µM -11% | [3]; at 100.0 µM -45% | [4]; at 1.2 µM -29% | [4]; at 3.7 µM -13% | [4]; at 11.0 µM -6% | [4]; at 33.0 µM -17% | [4]; at 100.0 µM -28% | [5]; at 1.2 µM -3% | [5]; at 3.7 µM -2% | [5]; [17] 49% | [5]; at 11.0 µM 16% | [5]; at 33.0 µM 13% | [5]; at 100.0 µM -2% | [6]; at 1.2 µM -54% | [6]; at 3.7 µM -52% | [6]; [17] 48% | [6]; at 11.0 µM -44% | [6]; at 33.0 µM -51% | [6]; [18] 58% | [6]; at 100.0 µM -45% | [7]; at 1.2 µM -57% | [7]; at 3.7 µM -44% | [7]; at 11.0 µM -48% | [7]; at 33.0 µM -48% | [7]; at 100.0 µM -43% | [8]; [17] 1% | [8]; [18] -6% | [9]; at 1.2 µM -8% | [9]; at 3.7 µM -6% | [9]; at 11.0 µM -24% | [9]; at 33.0 µM -27% | [9]; at 100.0 µM -25% | [10]; [17] 61% | [10]; [18] 25% | [11]; at 1.2 µM -19% | [11]; at 3.7 µM -10% | [11]; [17] 33% | [11]; at 11.0 µM -22% | [11]; at 33.0 µM -7% | [11]; [18] 14% | [11]; at 100.0 µM -23% | [12]; at 1.2 µM -25% | [12]; at 3.7 µM -9% | [12]; at 11.0 µM -35% | [12]; at 33.0 µM -32% | [12]; at 100.0 µM -34% | [13]; at 1.2 µM -45% | [13]; at 3.7 µM -53% | [13]; at 11.0 µM -39% | [13]; at 33.0 µM -64% | [13]; at 100.0 µM -55% | [14]; at 1.2 µM -28% | [14]; at 3.7 µM -31% | [14]; at 11.0 µM -34% | [14]; at 33.0 µM -20% | [14]; at 100.0 µM -39% | [15]; [17] 53% | [15]; [18] 41% | [16]; at 1.2 µM -23% | [16]; at 3.7 µM -2% | [16]; at 11.0 µM 3% | [16]; at 33.0 µM -28% | [16]; at 100.0 µM -10%
active: [5]; [18] 77% | [5]; at 50.0 µM 83.2% | [6]; at 50.0 µM 90.8% | [8]; at 50.0 µM 89.2% | [10]; at 50.0 µM 91.8% | [11]; at 50.0 µM 89.8% | [15]; at 50.0 µM 82.9%
